In the library only some 27% were active in any assay of this set; here they are far more common.
CYP2C19 inh = inhibitors of human CYP2C19. CYP2C19 Supersomes, luciferin-H EGE luminescence, 30 min. inhibition, % at 5 µM. 96,000 compounds, 21% hits. AID 778;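 active = CYP2C19 inhibition above a set limit at 5 µM in the primary screen, cut at about 50% in these data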;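 note: plate controls were negative control wells for no effect and 2.5 mM tranylcypromine positive control for full effect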
Target sequence (P33261 whole entry, looked up): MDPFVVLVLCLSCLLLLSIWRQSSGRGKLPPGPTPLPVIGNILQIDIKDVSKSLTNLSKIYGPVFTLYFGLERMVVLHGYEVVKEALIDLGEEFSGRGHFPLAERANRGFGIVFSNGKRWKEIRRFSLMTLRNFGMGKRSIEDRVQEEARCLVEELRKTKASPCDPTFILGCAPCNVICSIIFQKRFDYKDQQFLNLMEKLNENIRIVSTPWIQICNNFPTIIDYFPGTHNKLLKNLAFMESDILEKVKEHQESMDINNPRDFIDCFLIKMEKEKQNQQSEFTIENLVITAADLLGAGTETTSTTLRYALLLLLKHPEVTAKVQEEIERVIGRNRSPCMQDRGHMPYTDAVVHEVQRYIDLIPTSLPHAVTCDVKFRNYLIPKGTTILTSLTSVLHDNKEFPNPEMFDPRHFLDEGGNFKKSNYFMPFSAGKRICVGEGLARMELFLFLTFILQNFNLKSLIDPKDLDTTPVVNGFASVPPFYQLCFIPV
CYP2C19 act = cytochrome P450 2C19 (human) activation; activation factor at 5 µM; 96,000 tested, under 10 active; recombinant CYP2C19, luciferin-H EGE luminescence; hits give high values; 0 = fully inhibited enzyme, 1 = untreated enzyme; P33261;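 active = activation factor of at least 2 at 5 µM in the primary screen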;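 note: 0 = wells with 2.5 mM tranylcypromine and 1 = vehicle-only wells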
Cav3 T inh = blocks human Cav3.2 T-type calcium channel | AID 449739 | Cav3.2-expressing cells, Fluo-4 calcium fluorescence FDSS; hits give low values | 100,000 compounds, 4% hits | B-score at 10 µM;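 active = single-dose well whose peak fluorescence ratio is a statistical outlier from its plate by either plate-standardised score or position-corrected B-score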
CYP2C9 act = CYP2C9 (human) activation. AID 1024. activation factor at 5 µM. recombinant CYP2C9, luciferin-H conversion, luminescence; hits give high values; factor 1 = untreated enzyme, 0 = blocked. P11712. 96,000 compounds, 1.4% hits;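 active = activation factor of 2 or more for CYP2C9 at a 5 µM dose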;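 note: 0 = sulfaphenazole-blocked wells and 1 = vehicle-only wells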
CYP2C9 inhib = human CYP2C9 inhibition; inhibition, % at 5 µM; AID 777; CYP2C9 Supersomes, luciferin-H conversion, luminescence; 96,000 compounds, 20% hits; P11712;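 active = blocking of liver enzyme CYP2C9 beyond about 50% at 5 µM, limit read from the data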
Starred values were filed as active, the others as inactive.

Screening CCCSc1nnc(Cn2c(=O)sc3ccccc32)n1-c1ccccc1 returned CYP2C19 inh 82.5*, CYP2C19 act 0.2, Cav3 T inh -0.998, CYP2C9 act 0.3 and CYP2C9 inhib 67.9*.
`O=c1[nH]c(Nc2ccccc2Cl)cc2ccccc12` gave Cav3 T inh -2.01.
O=c1[nH]c2cc3c(cc2cc1CN(CCO)S(=O)(=O)c1ccccc1Cl)OCCO3 was read as CYP2C19 inh 29.9, CYP2C19 act 0.7, Cav3 T inh 1.45, CYP2C9 act 0.2 and CYP2C9 inhib 77.0*.
For CCCCN(CC)C(=O)Cc1cn(C)c2ccccc12 the results were CYP2C19 inh 95.3*, CYP2C19 act 0, Cav3 T inh -0.0834, CYP2C9 act 3.4* and CYP2C9 inhib -238.5.
COc1ccccc1-n1cnc2sc(-c3ccccc3)cc2c1=O was read as CYP2C19 inh 28.6, CYP2C19 act 0.7, CYP2C9 act 0.7 and CYP2C9 inhib 28.9.
Screening CSc1nc(C)cc(OCC#N)n1 returned CYP2C19 inh 12.1, CYP2C19 act 0.9, Cav3 T inh 0.0104, CYP2C9 act 1.2 and CYP2C9 inhib -23.4.
Screening COc1ccc(-c2ccc(C#N)c(OC(=O)c3c(Cl)cccc3Cl)n2)cc1 returned CYP2C19 inh -9.8, CYP2C19 act 1.1, Cav3 T inh -1.79, CYP2C9 act 0.8 and CYP2C9 inhib 23.0.
O=C(Nc1ccccc1)N1CCCC1 was read as CYP2C19 inh -7.5, CYP2C19 act 1.1, Cav3 T inh 0.47, CYP2C9 act 0.9 and CYP2C9 inhib 13.7.
COc1cc(S(=O)(=O)Nc2ccccc2)ccc1NC=O was read as CYP2C19 inh 26.8, CYP2C19 act 0.7, Cav3 T inh -0.00146, CYP2C9 act 1.6 and CYP2C9 inhib -62.7.
Cc1ccc(NC2CC(=O)N(Cc3ccccc3)C2=O)cc1 (stereo not given) was read as CYP2C19 inh 67.9*, CYP2C19 act 0.3, Cav3 T inh 0.428, CYP2C9 act 1.5 and CYP2C9 inhib -45.6.
For CC(=O)NCCN1C(=O)C2C3c4ccccc4C(c4ccccc43)C2C1=O (stereo not given) the results were CYP2C19 inh 43.2, CYP2C19 act 0.6, Cav3 T inh -0.0439, CYP2C9 act 1 and CYP2C9 inhib 1.8.
COc1ccc(C(NC(N)=O)c2ccccc2)cc1 (stereo not given) was read as CYP2C19 inh 43.1, CYP2C19 act 0.6, Cav3 T inh -0.0471, CYP2C9 act 0.7 and CYP2C9 inhib 26.0.
For N[C@@H](Cc1ccccc1)c1nnc(SCc2ccccc2Cl)o1 the results were CYP2C19 inh 78.9*, CYP2C19 act 0.2, Cav3 T inh -1.54, CYP2C9 act 0.6 and CYP2C9 inhib 36.3.
For CCOc1ccc(S(=O)(=O)N(C)CCO)cc1-c1nc2c(C(C)(C)C)nn(C)c2c(=O)[nH]1 the results were CYP2C19 inh 63.6*, CYP2C19 act 0.4, CYP2C9 act 0.3 and CYP2C9 inhib 67.4*.
Cn1c(COc2ccccc2)nnc1SCCSc1nnc(COc2ccccc2)n1C was read as CYP2C19 inh 8.7, CYP2C19 act 0.9, Cav3 T inh 0.0701, CYP2C9 act 0.9 and CYP2C9 inhib 10.1.
`CCOC(=O)C1C(=O)C=C(c2ccc(NS(C)(=O)=O)cc2)CC1c1ccco1` (stereo not given) gave CYP2C19 inh 20.9, CYP2C19 act 0.8, Cav3 T inh 0.782, CYP2C9 act 0.2 and CYP2C9 inhib 75.4*.
O=C(COC(=O)c1c2c(nc3ccccc13)CCCC2)Nc1ccc2c(c1)OCO2 was read as CYP2C19 inh 75.9*, CYP2C19 act 0.2, Cav3 T inh -2.52, CYP2C9 act 0.2 and CYP2C9 inhib 77.3*.
`CCCc1cc(C(=O)NCCc2ccc(OC)c(OC)c2)no1` gave CYP2C19 inh 94.0*, CYP2C19 act 0.1, Cav3 T inh 1.19, CYP2C9 act 0.3 and CYP2C9 inhib 68.5*.
COc1ccc(C(=O)C/C(=C\C(=O)c2ccc(C)cc2)c2ccccc2)cc1 was read as CYP2C19 inh 47.8, CYP2C19 act 0.5, Cav3 T inh -4.25*, CYP2C9 act 0.3 and CYP2C9 inhib 74.2*.
Screening CCCC(=O)c1cc(F)c(N2CCOCC2)cc1C returned CYP2C19 inh 53.4*, CYP2C19 act 0.5, Cav3 T inh -0.17, CYP2C9 act 0.6 and CYP2C9 inhib 42.8.
For CC(=O)Nc1ccc(NS(=O)(=O)c2ccc(Cl)c(C(=O)O)c2)cc1 the results were CYP2C19 inh 4.0, CYP2C19 act 1, Cav3 T inh 0.218, CYP2C9 act 1.1 and CYP2C9 inhib -6.4.

Screens deposited in PubChem BioAssay by several laboratories.
